Source: ChEMBL document CHEMBL4888484, “Replenishing the malaria drug discovery pipeline: Screening and hit evaluation of the MMV Hit Generation Library 1 (HGL1) against asexual blood stage Plasmodium falciparum ,using a nano luciferase reporter read-out” (2022)
Hit rate of the full screen: of about 4,800 compounds, about 420 (8.8%) showed an effect of 50% or more. What follows is part of a selection rich in strong results, with near analogues and random picks from the rest. Where a SMILES comes first, the peptide text is derived from it. The star is where a group is joined. NHPhenethyl = c1ccc(CCN*)cc1

System: Plasmodium falciparum
Assay: Confirmatory screen in NF54 nanoGlo assay, in single point, at 2uM, 72h
Assay type: functional, Erythrocyte
Settings: timepoint 72 hour

Structure (SMILES) | % Inhibition [%]
COc1ccc(C(=O)N2c3ncnn3C(c3ccccc3)CC2c2ccc(C)cc2)cc1OC (configuration not stated) | 78
O=S(=O)(NC1CCCCC1)c1ccc(Cl)c(S(=O)(=O)NC2CCCCC2)c1 | 0
COc1ccc(NC(=O)Cn2c(C(F)(F)F)nc3cc4c(cc32)OCCCO4)cc1 | 4
Nc1cc(Br)c(C(F)(F)F)cc1NC(=O)C(F)(F)F | -11
CN(C)CCCNCc1ccccc1F | -2
COc1ccc(NC(=O)[C@@H]2COCC(=O)N2Cc2ccc(C)cc2)cc1 | 1
CC1(C)C(=O)NCCN1C(=O)c1cccc2ccccc12 | 5
Nc1cc(C(F)(F)F)c(Br)cc1Br | -16
Clc1ccc(-c2noc(C3CNC3)n2)cc1 | 21
COc1ccc(-c2cc(C(=O)Nc3ncc[nH]3)n[nH]2)cc1OC | 29
N#Cc1nc(COc2cccc(Cl)c2)oc1NC[C@H]1CCCO1 | -1
O=C(Nc1cccnc1)c1ccc(-c2ccc(Cl)c(Cl)c2)o1 | 91
Cc1cc(S(=O)(=O)NC[C@H]2CCCCN2)sc1C | -9
C1=CCC(c2nc(-c3cnccn3)no2)C1 | -6
CC(NCC(O)Cn1c(-c2ccccc2)c(-c2ccccc2)c2ccc3ccccc3c21)c1ccccc1 (configuration not stated) | 88
O=C(c1cc2ncccn2n1)N1CCc2ccccc2C1 | -3
CC(N)C(=O)NC(C)C(=O)NCCc1ccccc1 (stereo not drawn) (H-Ala-Ala-NHPhenethyl; configuration not given here) | -5
COc1ccnc(CN2CCC[C@H](c3nc(-c4ccccc4)c[nH]3)C2)c1OC | 67
CC(C)c1cc(=O)[nH]c(-n2nc(C3CC3)cc2NC(=O)COc2ccc3ccccc3c2)n1 | 70
Cc1cc(=O)n(CC(=O)Nc2ccc(Cl)c(C(F)(F)F)c2)c(-c2ccc(F)cc2)n1 | -6
Cc1cc(-c2cc(O)cc(CC[C@H]3CCCCN3)c2)ccn1 | 79
Cc1nn(-c2ncc(C(F)(F)F)cc2Cl)c(=O)n1-c1cccc(F)c1 | -4
CCN(CC)CCCNC(=O)c1ccc(-c2nc(CS(=O)(=O)c3ccccc3)c(C)o2)cc1 | -10
COc1ccc(CC(=O)Nc2cc(C)n(-c3cccc(Cl)c3)n2)cc1 | 81
Cc1nc([C@H](C)NC(=O)c2ccc(S(C)(=O)=O)cc2)cs1 | 3

Structure (SMILES) | % Inhibition [%]
Cc1ccc(S(=O)(=O)Nc2ccc(Oc3ccc(NS(=O)(=O)c4ccc(C)cc4)cc3)cc2)cc1 | 3
CCN(c1ccc(C(=O)N(C)C2(C#N)CCC2)cc1)C(C)C | -3
COc1cc(C)cc(C)c1S(=O)(=O)N(C)Cc1nnc[nH]1 | 4
O=c1cc(COc2ccc(F)c(F)c2)nc2sccn12 | 3
NS(=O)(=O)Cc1ccc(CNc2ccc3ccc(F)cc3n2)cc1 | 3
C[C@](O)(CCc1ccccc1)C(=O)NCCc1ncc[nH]1 | 3
Cc1nn(C)cc1-c1nnc(-c2ccccc2)o1 | -17
O=C(C[C@@H]1C(=O)Nc2nc(N3CCOCC3)[nH]c(=O)c21)Nc1ccc(Cl)cc1 | 9
Cn1c(-c2ccc(-c3ccccc3)cc2)cn2cc(-c3cccc(Br)c3)nc12 | 0
c1ccc(-c2noc(-c3ccc(NC4CCCCC4)nn3)n2)cc1 | 55
Cc1ccc(OCC(=O)Nc2ccc(N3CCn4c(nc5ccccc54)C3)cc2Cl)cc1 | -17
Cn1c(Cc2n[n+]3c(-c4ccccc4)cc(-c4ccccc4)nc3n2C)n[n+]2c(-c3ccccc3)cc(-c3ccccc3)nc12 | 99
CCOCCc1nc(-c2ccccn2)c(CCOCC)nc1-c1ccccn1 | 10
c1cc(-c2cn3c(COc4ccc5c(c4)OCO5)nnc3s2)ccn1 | 3
O=C(NCc1cccc(F)c1)[C@H]1CCCN(c2nc3ccccc3n(Cc3ccccc3)c2=O)C1 | 5
Cc1cccc(Cc2c(C)nn(-c3nc(C)cc(C)n3)c2O)c1 | -18
Oc1c(-n2cncn2)cnc2ncnn12 | -7
CC(C)(C)OC(=O)NS(=O)(=O)Nc1nccs1 | -13
CC[C@H](C)[C@H](NC(=O)c1ccc(Br)c(F)c1)C(=O)O | -8
COc1cc2c(cc1OC)CN(c1noc(-c3ccccc3)n1)CC2 | -5
O=C(Cc1c[nH]c2ccccc12)Nc1ccc(Cl)c2ncccc12 | 5
COc1ccc(C(=O)C[n+]2cc(-c3ccc(OC)cc3)n3c2CCCC3)cc1 | 60
CC(=O)Nc1ccc(NC(=O)CN2CCCN(c3cncc(F)c3)CC2)cc1 | -1
Cc1nc2ccccc2n1C(=O)c1sc2ccccc2c1Cl | -1
COC(=O)CN(c1ccccc1)S(=O)(=O)c1ccc2nncn2c1 | -1

Structure (SMILES) | % Inhibition [%]
CCCCC12CN(S(=O)(=O)c3ccccc3)CC(C)(CN(S(=O)(=O)c3ccccc3)C1)C2=O | -5
COc1ccc(-c2nc(N)s[n+]2-c2ccccc2)cc1 | -2
Cc1ccc2nc3c(c(N)c2c1)CCCCN3C | -10
CC(Oc1ccc2c(c1)C(c1ccccc1)N(Cc1ccccc1F)CC2)C(=O)NC1CC1 (configuration not stated) | 56
Cc1nsc(N2CCN(CC(C)O)C(C)C2)n1 (configuration not stated) | -4
O=C(Nc1ccc(Cl)cc1)c1cccc(N2C(=O)C3CCC(c4ccccc4)CC3C2=O)c1 (configuration not stated) | -5
Cc1cnccc1NCCNC1CCN(c2ccc3c(c2)CCC3)CC1 | 72
Cc1nc2cccnc2n1-c1cc(C(=O)NCc2ccccc2Cl)ccc1Cl | -2
CC#CCCC(=O)Nc1ccc(OC)cc1 | -5
O=C(Nc1ccc(N2CCn3c(nc4cc(Cl)ccc43)C2)cc1)c1ccc(F)cc1 | -6
O=C(Nc1nncs1)c1cccc(C(=O)Nc2nncs2)n1 | 68
CS(=O)(=O)N1CCC[C@H](Cn2nnnc2C=Cc2ccccc2)C1 | 8
CC(C)n1cc(CN[C@@]2(CO)CCCc3ccccc32)cn1 | -5
O=C(NC(N1CCCC1=O)(C(F)(F)F)C(F)(F)F)c1ccco1 | -1
O=C(Nc1cccc(C(F)(F)F)c1)C(Oc1ccccc1)Oc1ccccc1 | -20
COc1cc(C(=O)N2CCN(c3ccccc3)CC2)cc2occc12 | -2
CCCN1CCC(NCc2ccc(-c3cccc(Cl)c3Cl)o2)CC1 | 65
O=C(COCC(=O)Nc1cccc(Cl)c1Cl)NCCC1=CCCCC1 | -3
COc1ccc(CCNc2oc(-c3cccnc3)nc2C#N)cc1OC | 31
CCOC[C@@H](O)CN(Cc1c(-c2ccccc2)noc1N1CCC(C)CC1)CC1CC1 | -7
CCCN(CCC)CCN1C(=O)[C@@H]2C(C(=O)Nc3cc(Cl)cc(Cl)c3)[C@@H]3C=C[C@]2(O3)C1C(=O)NC1CCCCC1 (some centres not stated) | -3
COCCN(Cc1nc(C(=O)NC(C)C)cs1)C(=O)Nc1ccc(C(C)C)cc1 | 4
O=C(CCn1nc(-c2ccc3c(c2)OCO3)ccc1=O)NC1CCCCC1 | -10
Cc1n[nH]c(C)c1NC(=O)C1=NO[C@@H](CNC(=O)OC(C)(C)C)C1 | 0
Cc1ccccc1Nc1c(-c2c[nH]c3ccccc23)nc2ncccn12 | 1

Structure (SMILES) | % Inhibition [%]
COc1ccc(N2CCN(C(=O)c3ccc(F)cc3)[C@@H](C)C2=O)cc1 | 5
CCn1c(C)cc(C(=O)O[C@@H](C)C(=O)Nc2ncccn2)c1C | -4
Cc1c(-c2nn(-c3nc(C4CC4)cc(C(F)(F)F)n3)c(-c3cnn(C)c3C)c2Cl)cnn1C | 69
CCn1cc(Br)c(=O)c(NC(=O)[C@H]2CCCOC2)c1 | -7
Cc1nc2c(sc(=S)n2-c2ccc(Cl)c(Cl)c2)c(=O)[nH]1 | -2
COCc1nsc(N2CCC(c3ccccc3)CC2C)n1 (configuration not stated) | 1
COc1ccc(OCC(=O)Nc2ccc(N3CCn4c(nc5ccccc54)C3)cc2Cl)cc1 | -8
O=C1NC(=O)C2(CCN(C(=O)C3CC4CCC3C4)CC2)N1 (configuration not stated) | -7
COCc1c(Br)c(C)nc(O)c1C#N | -8
CCCOc1cc2nc(C(F)(F)F)cc(-c3cccs3)c2cc1OCCC | -4
Cc1nc(C)c(CN2C(=O)C3CCCCC3C2=O)s1 (configuration not stated) | -2
NC(=O)C1CCN(CCC(=O)N2CCc3cc4ccc3[C@@H]2c2cccc(c2)OCCCNC(=O)c2cc(ccc2O)O4)CC1 | 96
COc1ccc2c(c1)CN(c1nnc(C3CC3)o1)CC2 | 7
O=C(Cc1cc(F)c(F)cc1F)N1CCOC[C@H]1c1ncon1 | -3
CN(C)C(=O)c1cc2c(s1)CC[C@H](C(=O)NCCN1CCOCC1)C2 | 6
CC(C)c1cccc(CN2C(=O)N[C@]3(CC(C)(C)OC3(C)C)C2=O)n1 | -6
COc1cc(OC)cc(C2(O)CCN(C(=O)CCc3ccccc3F)CC2)c1 | -10
Cc1cccnc1C(=O)N1CC(n2cnnc2[C@@H]2CCCO2)C1 | -2
Cc1cc(C#N)cc(C)c1Oc1nc(Nc2ccc(C#N)cc2Br)nc(N)c1Br | -9
COc1ccc(CCNC(=O)c2c(C)noc2-c2ccncc2)cc1OC | 1
Fc1cnc(OC2Cc3ccccc3C2)nc1 | 57
COc1ccc(N2CCN(c3nc(-c4ccccc4)cs3)CC2)cc1 | -6
